Compound activity as filed in PubChem.
The list is not random: actives were taken first. Their share in the collection is about 8.9%.
MCF10A rerep: induces DNA re-replication in MCF 10a normal breast cells; Potency, µM (titrated, usually from 46.1 µM), for the others: at the highest dose activity, positive = re-replication, hits mostly activators; actives 2.9% (n = 350,000); MCF 10A DNA re-replication, Hoechst nuclear intensity, 48 h; further: potency means the concentration at half of the fitted maximal effect; % of control where 0% means no effect; nearly all actives have a fitted effect of over 50% in size
SW480 rereplic: induces DNA re-replication in SW480 colon adenocarcinoma cells; SW480 DNA re-replication, Hoechst DNA content imaging, 48 h; Potency, µM (top dose mostly 46.1 µM), inactives show at the top dose re-replication activation, most hits filed as activators; actives 1.8% (n = 340,000); AID 624297; further: potency means the concentration at half of the fitted maximal effect; % of control where 0% means no effect; nearly all actives have a fitted effect of over 55% in size
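Quantitative HTS format with DMSO vehicle controls; 48 hr drug incubation at 37 C, then 40 min Hoechst staining and scanning imager measurement at 405 nm excitation.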
D3 ag: activates the human D3 dopamine receptor | D3R DiscoveRx beta-arrestin cells, luminescence, 90 min | actives 0.58% (n = 410,000) | P35462 | max activation, %; in the data active means max activation above about 30%; further: 0% is about no effect
Target sequence (P35462 whole entry, looked up): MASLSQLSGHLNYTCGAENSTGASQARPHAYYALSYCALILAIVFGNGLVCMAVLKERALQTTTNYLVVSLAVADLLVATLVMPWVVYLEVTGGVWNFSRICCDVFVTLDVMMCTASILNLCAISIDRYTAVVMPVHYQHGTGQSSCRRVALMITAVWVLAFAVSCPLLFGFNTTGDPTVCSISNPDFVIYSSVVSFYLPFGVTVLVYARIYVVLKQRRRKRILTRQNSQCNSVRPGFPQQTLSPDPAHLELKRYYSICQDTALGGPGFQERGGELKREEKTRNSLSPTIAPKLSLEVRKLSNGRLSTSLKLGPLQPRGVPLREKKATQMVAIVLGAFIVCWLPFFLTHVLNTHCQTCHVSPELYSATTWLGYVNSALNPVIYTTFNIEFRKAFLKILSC
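Agonist-mode cell screen: cells plated at 1500/well and incubated overnight at 37 °C, then exposed to library compounds for 90 min at 37 °C. Detection reagent was added for 30–60 min at room temperature, and luminescence was read.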
D3 antag: blocks the human D3 dopamine receptor. P35462. D3R cells, DiscoveRx beta-arrestin luminescence, antagonist mode; stronger effect = lower value. max response, negative = inhibition, %. actives 2.5% (n = 360,000). AID 652054; in the data active means max response below about -50%; inconclusive means no clear call, values can overlap the other calls; further: on the % scale 0 is the no-effect control and ±100 the full control effect
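Cells plated overnight at 1500 cells/well, then exposed to library compounds with dopamine controls for 90 minutes at 37 degrees C. DiscoveRx reagent added for 30–60 minutes at room temperature; luminescence read, quantitative HTS format.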
KB-3-1 cytotox: KB-3-1 parental cell cytotoxicity | KB-3-1 viability, CellTiter-Glo ATP luminescence, 72 h | Potency, µM (top dose mostly 46.1 µM), hits mostly cytotoxic | actives 1.4% (n = 400,000); further: potency means the concentration at half of the fitted maximal effect; on the % scale 0 is the no-effect control and ±100 the full control effect; nearly all actives have a fitted effect of over 60% in size
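Cytotoxicity measured as CellTiter-Glo luminescence after 72 h at 37 C. Compound titrations were pinned onto drug-naive KB-3-1 parental adenocarcinoma cells grown in DMEM with 10% FBS, and normalized data fitted to concentration-response curves.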
KB-V1 cytotox: KB-V1 MDR subline cytotoxicity | KB-V1 MDR cells viability, CellTiter-Glo, 72 h | Potency, µM (doses to about 46.1 µM), most hits filed as cytotoxic | actives 3.4% (n = 400,000); further: potency means the concentration at half of the fitted maximal effect; on the % scale 0 is the no-effect control and ±100 the full control effect; nearly all actives have a fitted effect of over 60% in size
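Cells of the MDR subline KB-V1 are plated, dosed with compound at multiple concentrations, and incubated 72 h at 37 degrees C; CellTiter-Glo is then added and luminescence read after 10 min.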
The depositor's hits bear a star; i = inactive; ? = inconclusive; / = not tested or not shown; [ ] = dose if it differs, or a comment. Unless noted, the call rests on the fitted dose curve; in most records, active means well fitted curve in the direction sought with a large enough effect; inconclusive means small, poorly fitted or top-dose-only effect, or another doubt; inactive means no such curve, though single readings can be large; an effect the other way counts as inactive or inconclusive.

SMILES	MCF10A rerep	SW480 rereplic	D3 ag	D3 antag	KB-3-1 cytotox	KB-V1 cytotox
O=[N+]([O-])c1cccc(C=Nc2cccc3ccccc23)c1O	4%	?	-16	-11	i	i
O=C(Nc1cccc2ccccc12)c1ccc([N+](=O)[O-])o1	5.8µM*	?	1	-16	?	?
Cc1cc(SCC(=O)c2ccc(O)c(O)c2)n2nc(C)c(-c3ccccc3)c2n1	?	7.3µM*	5	-4	?	?
C=CCc1cc(Cl)ccc1OCCN(C)C	-3%	?	-55	-55*	i	i
COc1ccccc1C(=O)OCC(=O)Nc1ccc(N2CCCCC2)cc1	/	/	/	/	?	i
Cc1cc(NS(=O)(=O)c2ccc(NC(=O)Nc3cccc(Cl)c3)cc2)no1	17%	-5%	4	-55*	i	i
CCOC(=O)c1nnn(-c2ccc([N+](=O)[O-])cc2[N+](=O)[O-])c1C	?	7.3µM*	3	3	23µM*	i
CCCCC(=O)NC(c1ccc(OC)c(OC)c1)c1c(O)ccc2ccccc12 (stereo unspecified)	3%	-5%	-3	-8	i	15µM*
CCCCCCCCCC(=O)NO	2%	-11%	7	/	/	/
CN(Cc1cccs1)C(=O)Cn1cnc2cc([N+](=O)[O-])ccc2c1=O	0.82µM*	-13%	2	-18	i	i
Cc1c(C(=O)N2CCN(Cc3cccs3)CC2)oc2ccccc12	-6%	-7%	-24	-79*	i	i
Cc1ccsc1/C=N/n1c(-c2ccccc2)n[nH]c1=S	14%	3%	-1	-1	i	i
COc1cccc(NC(=O)c2ccccc2-c2nc(-c3ccc(F)cc3)no2)c1	7%	3%	6	7	i	18µM*
Cc1ccc2c(C(=O)CN3CCSCC3)c(C)[nH]c2c1	-1%	2%	-5	-9	i	i
CCn1cc(C(=O)NCC(OC)OC)c(=O)c2cc(S(=O)(=O)N3CCC(C)CC3)ccc21	?	9%	1	16	13µM*	i
CC(=O)O[C@]1(C(C)=O)CC[C@H]2[C@@H]3C=CC4=CC(=O)C=C[C@]4(C)[C@H]3CC[C@@]21C	?	1%	0	6	?	13µM*
CN(C)c1ccc(/C=C/c2noc(-c3ccccc3O)n2)cc1	/	/	5	/	i	i
CCCCCn1c(N(C)Cc2ccccc2)nc2c1c(=O)[nH]c(=O)n2C	1%	1%	3	0	i	i
CCOC(=O)c1ccc(NC(=O)Cn2nc(C)c3ccccc3c2=O)cc1	2%	?	4	7	i	i
CCN1CCCC1CNC(=O)C(=O)Nc1ccc(OC)cc1 (stereo unspecified)	13%	-1%	3	-6	i	i
O=C(Nc1ccccc1)C1=C[C@H](C2CCCCC2)C[C@H](OCc2ccc(CO)cc2)O1	?	-50%[9.22 µM]	0	?	i	i
COc1ccc(CNC(=O)c2ccc(-n3cncn3)c3ccoc23)cc1OC	/	/	10	0	i	i
O=C(NNS(=O)(=O)c1ccc(Cl)cc1)c1cccs1	2%	i[1.84 µM]	8	-61*	i	i
Cc1ccc(OCC(=O)N(Cc2ccc(N(C)C)cc2)CC2CCCO2)cc1C (stereo unspecified)	/	/	9	/	/	/
CCCC(=O)c1c[nH]c(C(=O)NCc2cccnc2)c1	?	6%	-12	-88*	i	i
SMILES	MCF10A rerep	SW480 rereplic	D3 ag	D3 antag	KB-3-1 cytotox	KB-V1 cytotox
CCN(CC)C(=O)Cn1c(=O)n(CCCCCC(=O)NCc2ccc3c(c2)OCO3)c(=O)c2sccc21	/	/	-3	/	/	/
O=C(NC1CCCCC1)N1CCC(c2nc3ccccc3[nH]2)CC1	3%	-2%	-2	11	i	i
Cc1cccc(N2CCN(C(=O)Cc3c(C(=O)O)c(C)cn3C)CC2)c1C	/	/	7	/	i	i
NNc1nc2sc3c(c2c(=O)[nH]1)CCc1ccccc1-3	?	-2%	-6	-55*	i	i
COc1ccc(Cn2cccc(NC(=O)Nc3cccc(C#N)c3)c2=O)cc1	?	?	1	34	i	4.1µM*
CC(=O)c1ccc(OC2(C)CCN(Cc3ccccc3OC(F)F)C2)cc1 (stereo unspecified)	/	/	-14	?	i	i
O=C(c1ccccc1)C1CC1c1ccccc1 (stereo unspecified)	/	/	-11	-7	?	i
Cc1ccc(-c2nnc(NC(=O)Nc3ccc4ccccc4c3)s2)cc1	/	/	/	/	i	?
Cc1ccc(OCCN2C(=O)c3ccccc3C2=O)cc1	5%	1%	4	-20	i	i
CCN(CC)S(=O)(=O)c1ccc(NC(=O)Nc2cccc(C(F)(F)F)c2)cc1	?	28%	-10	?	9.2µM*	13µM*
NC(=O)CC(NC(=O)c1ccc(Br)cc1)c1ccc(NCc2ccc(F)cc2)c([N+](=O)[O-])c1 (stereo unspecified)	?	?	-26	-4	i	i
Cc1ccc(-c2nc3cc(Cl)ccc3o2)cc1NC(=O)COc1ccc(F)cc1	/	/	7	/	i	i
CCOc1cc2[nH]c(=O)n(CCCC(=O)N3CCN(c4ccc(OC)cc4)CC3)c(=O)c2cc1OCC	/	/	30*	/	i	i
CCn1nc(-c2ccc(C)cc2)nc2c(=O)n(C)c(=O)nc1-2	/	/	/	/	i	i
CN1CCN(S(=O)(=O)c2ccc(NC(=O)Nc3cccc(Cl)c3)cc2)CC1	2%	1%	-2	16	i	i
Cc1ccc(S(=O)(=O)Nc2cccc(Cl)c2)cc1NC(=O)C1CC1	1%	3%	-14	-28	?	21µM*
CN(C)c1ccc(/C=C/c2cc3ccccc3c[n+]2C)cc1	/	/	/	/	0.82µM*	i
O=P(c1ccccc1)(c1ccccc1)c1ccccc1C(Br)Br	/	/	3	-67*	i	?
CC[C@H](CO)Oc1cc(NCc2ccc(Cl)c(Cl)c2)c2ncn(C(C)C)c2c1	21µM*	18%	5	?	?	i
CCCSc1nsc(NC(=O)C(c2ccccc2)c2ccccc2)n1	?	?	-9	-71*	26µM*	?
CC1=NN(c2ccccc2)C(=O)/C1=C/C=C/C=C/N(C)C	2%	-5%	-16	-69*	?	i
COc1ccc(NCC(=O)Nc2cccc(C(F)(F)F)c2)cc1S(=O)(=O)N1CCOCC1	5%	13%	-8	4	i	i
